This note sets out measurements from PubChem BioAssay.

The nature of experiment [1]: anti-His antibody binders, primary screen, artefact control for SMM control protein annotation, biochemical, small-molecule microarray, 635 nm fluorescence (AID 1128).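 Further: score merges feature fluorescence with signal-to-noise for each printed compound spot.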 The settings on record: anti-His Alexa647 antibody binding, higher = more signal.
The subject of experiment [2] is Human papillomavirus type 1a E7 protein (residues 1-88). As to the kind of experiment: HPV1a E7 small-molecule binders, primary screen, biochemical, small-molecule microarray, residues 1-88, 635 nm (AID 1129). The conditions noted are these: small-molecule microarray binding, fluorescence 635 nm; higher = more signal.
The target in experiment [3] is Focal adhesion kinase 1 (Homo sapiens) (UniProt Q05397). The experiment in a line: small-molecule microarray binders of FAK, primary screen, biochemical, 635/667 nm fluorescence, BSA, DTT (AID 1130).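 Further: composite of spot emission at 667 nm and signal to noise over triplicate slides.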 The conditions noted are these: PTK2 binding, 635 nm fluorescence, higher = more signal.
Sequence of Focal adhesion kinase 1 (Homo sapiens) (Q05397 whole entry, looked up): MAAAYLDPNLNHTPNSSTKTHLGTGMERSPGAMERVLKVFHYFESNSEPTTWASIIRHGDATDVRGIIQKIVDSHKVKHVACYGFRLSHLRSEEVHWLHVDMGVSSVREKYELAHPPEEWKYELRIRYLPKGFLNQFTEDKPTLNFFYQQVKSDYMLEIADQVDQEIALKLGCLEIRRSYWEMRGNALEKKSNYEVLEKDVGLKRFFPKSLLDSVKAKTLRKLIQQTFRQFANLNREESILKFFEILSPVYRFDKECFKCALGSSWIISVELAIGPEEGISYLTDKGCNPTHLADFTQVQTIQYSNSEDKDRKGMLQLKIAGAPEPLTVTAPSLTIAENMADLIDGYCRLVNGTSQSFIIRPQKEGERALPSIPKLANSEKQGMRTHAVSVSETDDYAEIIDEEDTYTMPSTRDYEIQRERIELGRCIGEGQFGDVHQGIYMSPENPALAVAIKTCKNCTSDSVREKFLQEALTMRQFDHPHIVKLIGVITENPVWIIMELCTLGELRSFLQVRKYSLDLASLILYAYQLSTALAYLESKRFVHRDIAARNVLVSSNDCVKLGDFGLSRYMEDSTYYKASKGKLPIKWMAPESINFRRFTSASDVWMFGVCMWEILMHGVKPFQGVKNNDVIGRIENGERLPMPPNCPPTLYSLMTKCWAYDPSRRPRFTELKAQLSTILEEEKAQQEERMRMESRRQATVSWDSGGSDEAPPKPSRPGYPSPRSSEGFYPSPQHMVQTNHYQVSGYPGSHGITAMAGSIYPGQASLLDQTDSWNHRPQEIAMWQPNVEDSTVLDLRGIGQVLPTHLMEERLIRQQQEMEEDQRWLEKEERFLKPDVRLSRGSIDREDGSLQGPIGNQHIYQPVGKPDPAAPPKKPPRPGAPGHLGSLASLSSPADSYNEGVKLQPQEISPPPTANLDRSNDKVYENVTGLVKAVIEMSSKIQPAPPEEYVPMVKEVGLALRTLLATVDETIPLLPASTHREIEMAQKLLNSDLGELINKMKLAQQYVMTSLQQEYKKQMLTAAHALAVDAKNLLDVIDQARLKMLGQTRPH
Experiment [4] deals with Fibrinogen (Alexa647-labelled). As to the kind of experiment: fibrinogen binders on compound microarrays, profiling panel, artefact control for SMM control-protein annotation, biochemical, small-molecule microarray, 635/667 nm fluorescence (AID 1131).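 Further: z-score merges 667 nm fluorescence with per-spot signal-to-noise over triplicate slides.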 The settings on record: fibrinogen-A647 binding fluorescence, higher = more signal.
Experiment [5] deals with Follistatin (Homo sapiens) (UniProt P19883). The experiment in a line: follistatin binders on small-molecule microarrays, primary screen, biochemical, small-molecule microarray, 635/667 nm fluorescence (AID 1132). The settings on record: FST binding, 635 nm fluorescence, higher = more signal.
Sequence of Follistatin (Homo sapiens) (P19883 whole entry, looked up): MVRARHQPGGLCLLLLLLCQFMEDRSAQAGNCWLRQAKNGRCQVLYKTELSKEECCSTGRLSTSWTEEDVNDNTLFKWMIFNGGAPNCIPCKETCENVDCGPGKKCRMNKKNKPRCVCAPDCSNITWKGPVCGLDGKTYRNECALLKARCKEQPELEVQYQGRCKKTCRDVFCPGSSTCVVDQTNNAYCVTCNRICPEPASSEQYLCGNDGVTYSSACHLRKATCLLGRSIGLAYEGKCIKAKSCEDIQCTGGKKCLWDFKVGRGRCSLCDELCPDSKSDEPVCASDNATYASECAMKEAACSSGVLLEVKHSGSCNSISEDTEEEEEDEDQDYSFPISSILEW
Experiment [6] has as its target Fibroblast growth factor 2 (Homo sapiens) (UniProt P09038). The experiment in a line: FGF2 binders on small-molecule microarrays, primary screen, biochemical, small-molecule microarray, 635/667 nm fluorescence (AID 1133). The conditions noted are these: small-molecule microarray binding, FGF2, fluorescence 635/667; higher = more signal.
Experiment [7] in a line: mitochondrial membrane potential change in A549 cells, profiling panel, cell-based, JC-1 fluorescence, basal, 24 h, 100 nL (AID 1138).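 Further: A549 lung adenocarcinoma cells under basal conditions with no added stimulus; test concentration not given here.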 The settings on record: higher = more signal.
The test system of another experiment is Lefty1. As to the kind of experiment: Lefty1 binders on small-molecule microarrays, primary screen, biochemical, small-molecule microarray, 635/667 nm fluorescence (AID 1139). The settings on record: small-molecule microarray binding, fluorescence 635/667; higher = more signal.
In experiment [8] the test system is wheat germ agglutinin (Triticum aestivum), Alexa647-labelled. As to the kind of experiment: wheat germ agglutinin binders on compound microarrays, profiling panel, artefact control for SMM control-protein annotation, biochemical, small-molecule microarray, 635/667 nm fluorescence (AID 1140).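 Further: score merges 667 nm feature emission with signal to noise over triplicate slides.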 The settings on record: WGA-A647 binding, 635 nm fluorescence, higher = more signal.

Experiment [9] concerns the target Luciferin 4-monooxygenase (Photinus pyralis) (UniProt P08659). As to the kind of experiment: firefly luciferase enzyme inhibitors, primary screen, biochemical, luminescence, purified enzyme, 2006 set (AID 1141).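 Further: cell-free assay with purified firefly luciferase at 100 ng per well in PBS; test concentration not given here.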 The settings on record: SteadyGlo luminescence, 30 min, higher = more signal, called active from +8 up or from −8 down.
In experiment [10] the test system is Wnt5a (protein binding on small-molecule microarray). The experiment in a line: Wnt5a binders on small-molecule microarray, primary screen, biophysical, 635/667 nm fluorescence (AID 1142).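 Further: fluorescence read at 667 nm with signal to noise per printed feature.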 The conditions noted are these: 635 nm fluorescence, higher = more signal.
Experiment [11] can be described thus: cell viability in Huh7 cells, primary screen, cytotoxicity control for HCV replication inhibitor project, CellTiter-Glo luminescence, basal, 48 h (AID 1143).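 Further: Huh7 hepatoma cells carrying a hepatitis C replication reporter with no stimulus; test concentration not given here.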 The settings on record: Huh7 HCV replicon, higher = more signal, called active from +8 up or from −8 down. (ATP-based viability assays read luminescence as a measure of living cells.)
Experiment [12] in a line: P. aeruginosa biofilm formation inhibitors, primary screen, PAO1 strain, BacTiter-Glo luminescence, LB-PBS (AID 1144). The settings on record: 12 h, higher = more signal.
A short description of experiment [13]: CREB reporter modulators without forskolin, primary screen, cell-based, PC12, CRE-LacZ reporter, unstimulated (AID 1145). The conditions noted are these: no forskolin, luminescence, 4.5 h, higher = more signal, called active from +8 up or from −8 down.
The nature of experiment [14]: CREB reporter modulators under forskolin, primary screen, cell-based, PC12, CRE-LacZ reporter, forskolin-stimulated (AID 1146).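 Further: PC12 cells with 6xCRE LacZ reporter stimulated by forskolin 10 µM; beta-galactosidase reporter signal reflecting CREB driven transcription.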 The conditions noted are these: luminescence, 4.5 h, higher = more signal, called active from +8 up or from −8 down.
In experiment [15] the target is Streptavidin (Streptomyces avidinii) (UniProt P22629). The experiment in a line: streptavidin binders on small-molecule microarray, primary screen, artefact control for SMM compound annotation, biophysical, 635/667 nm fluorescence (AID 1147).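 Further: signal reflects streptavidin binding to arrayed compounds as a control protein.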 The settings on record: streptavidin binding, higher = more signal.
Sequence of Streptavidin (Streptomyces avidinii) (P22629 whole entry, looked up): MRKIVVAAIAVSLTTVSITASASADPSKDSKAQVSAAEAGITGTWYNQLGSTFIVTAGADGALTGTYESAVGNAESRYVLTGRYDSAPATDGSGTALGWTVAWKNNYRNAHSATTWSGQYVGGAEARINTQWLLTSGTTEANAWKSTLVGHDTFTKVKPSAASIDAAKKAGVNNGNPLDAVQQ
Experiment [16] in a line: small-molecule binders of probe aInhba, primary screen, biochemical, small-molecule microarray, 635/667 nm fluorescence (AID 1148).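 Further: score merges 667nm spot fluorescence with signal-to-noise for antibody binding to printed compounds.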 The settings on record: higher = more signal.
For experiment [17], the target named is Torsin-1A (Homo sapiens) (UniProt O14656). The experiment in a line: torsin A binders from cell lysate, primary screen, small-molecule microarray, wild-type, 635/667 nm (AID 1149). The conditions noted are these: COS7 hTOR1A-WT lysate, 635 nm fluorescence, higher = more signal.
Sequence of Torsin-1A (Homo sapiens) (O14656 whole entry, looked up): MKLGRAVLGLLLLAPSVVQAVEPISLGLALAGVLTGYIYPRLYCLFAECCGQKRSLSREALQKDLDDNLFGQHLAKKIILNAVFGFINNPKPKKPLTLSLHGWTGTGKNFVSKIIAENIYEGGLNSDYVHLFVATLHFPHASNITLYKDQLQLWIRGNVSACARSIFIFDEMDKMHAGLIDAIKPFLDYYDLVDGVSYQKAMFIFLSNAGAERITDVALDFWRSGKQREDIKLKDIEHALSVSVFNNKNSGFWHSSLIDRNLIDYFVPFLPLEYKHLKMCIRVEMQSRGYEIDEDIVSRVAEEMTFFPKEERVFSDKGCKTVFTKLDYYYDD
Experiment [18] has the same target. As to the kind of experiment: small-molecule binders of mutant TOR1A in lysate, primary screen, cell lysate, small-molecule microarray, COS7 lysate, 635/667 nm fluorescence (AID 1150).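 Further: score pools 667 nm emission and signal to noise measuring lysate protein binding.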 The settings on record: COS7 hTOR1A mutant lysate, 635 nm fluorescence, higher = more signal.
In experiment [19] the test system is Sonic hedgehog protein (Shh). As to the kind of experiment: small-molecule binders of Shh protein, primary screen, biochemical, small-molecule microarray, 635/667 nm fluorescence (AID 1151).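 Further: Shh protein binding to compounds spotted on small-molecule microarray slides; score combines spot fluorescence intensity with signal-to-noise across triplicate slides.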 The conditions noted are these: small-molecule microarray binding, 635 nm fluorescence; higher = more signal.

Values joined by “and” are separate entries in the source; they are usually repeats but may differ in a detail not shown here. Equal values may be shown once. Active and inactive are the calls of the source. Unless noted, how the calls were made is not given here.

Sequence of Luciferin 4-monooxygenase (Photinus pyralis) (P08659 whole entry, looked up): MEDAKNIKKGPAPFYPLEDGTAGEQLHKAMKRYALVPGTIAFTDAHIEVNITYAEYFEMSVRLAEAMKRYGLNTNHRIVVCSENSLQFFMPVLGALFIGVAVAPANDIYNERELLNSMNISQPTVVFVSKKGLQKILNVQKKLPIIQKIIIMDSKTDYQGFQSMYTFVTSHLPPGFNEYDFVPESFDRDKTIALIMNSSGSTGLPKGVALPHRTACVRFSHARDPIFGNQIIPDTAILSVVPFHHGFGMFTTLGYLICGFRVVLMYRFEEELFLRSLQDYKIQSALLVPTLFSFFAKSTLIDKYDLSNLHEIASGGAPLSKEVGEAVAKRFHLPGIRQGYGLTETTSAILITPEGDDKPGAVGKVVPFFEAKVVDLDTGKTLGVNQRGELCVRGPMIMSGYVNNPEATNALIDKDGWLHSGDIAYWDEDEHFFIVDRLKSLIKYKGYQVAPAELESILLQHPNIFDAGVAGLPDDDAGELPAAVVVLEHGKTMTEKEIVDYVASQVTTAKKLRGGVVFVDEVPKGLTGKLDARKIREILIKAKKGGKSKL
Sequence of Fibroblast growth factor 2 (Homo sapiens) (P09038 whole entry, looked up): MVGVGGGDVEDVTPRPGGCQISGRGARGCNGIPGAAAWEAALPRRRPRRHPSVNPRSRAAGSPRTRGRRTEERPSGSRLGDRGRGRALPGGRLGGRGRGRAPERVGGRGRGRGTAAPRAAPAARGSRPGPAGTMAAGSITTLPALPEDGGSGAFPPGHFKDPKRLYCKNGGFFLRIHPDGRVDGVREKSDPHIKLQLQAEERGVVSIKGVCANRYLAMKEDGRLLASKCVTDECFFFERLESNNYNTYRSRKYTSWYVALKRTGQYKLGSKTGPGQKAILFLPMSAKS

Consider `C=C[C@@H](OC)[C@H](O)c1ccc(OC)c(O)c1`, for which the composite z-score was 0.0608 and -0.368 in [1]; -0.285 and -1.14 in [2]; -0.294 and -1.03 in experiment [3]; -0.267 and -0.492 in [4]; 1.03 and 0.477 in [5]; 0.731 and 0.0203 in experiment [6]. Also, the composite z-score was 0.85 and -0.493 with Lefty1; -0.368 and 0.0786 in experiment [8]; 0.192 and -0.0615 in experiment [10]; -0.964 and -1.77 in experiment [15]; -0.281 and -0.306 in [16]; 0.059 and -0.285 in the experiment with Torsin-1A (Homo sapiens) [17]. The composite z-score in the experiment with Torsin-1A (Homo sapiens) [18] was -0.242 and -0.089; in experiment [19] it was 0.439 and -0.117. Also, the z-score in experiment [7] was -0.366 and 0.877; in experiment [9], 0.318 (inactive) and -0.905 (inactive); in experiment [11] it was -0.825 (inactive) and 1.07 (inactive); in experiment [12] it was 0.729 (inactive); in experiment [13], 0.441 (inactive) and -0.142 (inactive); in experiment [14], 0.0793 (inactive) and -1.37 (inactive).

Consider `O=C1NC(=O)C2C1C=CC(C(O)c1ccc([N+](=O)[O-])cc1)N2Nc1ccc(Cl)cc1Cl` (stereo not given), for which the composite z-score in experiment [1] was 0.396 and 0.455; in [2], 1.14 and 1.18; in experiment [3] it was 0.649 and 0.342; in [4] it was 0.969 and 0.703; in experiment [5] it was 0.816 and 0.774; in [6] it was 0.202 and -0.279. The composite z-score in the experiment with Lefty1 is -0.427 and -0.899; in [8], 0.751 and 1.39; in experiment [10], 0.283 and 0.0563; in [15] it was 0.404 and 0.519; in experiment [16], 0.0301 and 0.175; in the experiment with Torsin-1A (Homo sapiens) [17], 0.339 and 1.2. For the same compound, the composite z-score with Torsin-1A (Homo sapiens) [18] was 0.703 and 1.22; in experiment [19], -0.274 and -0.13. In addition, the z-score was 0.824 and -0.201 in experiment [7]; -1.81 (inactive) and -2.34 (inactive) in experiment [9]; -0.311 (inactive) and -0.861 (inactive) in [11]; -1.48 (inactive) and -2.27 (inactive) in experiment [12]; 0.812 (inactive) and 0.443 (inactive) in experiment [13]; 0.479 (inactive) and -0.492 (inactive) in experiment [14].

In the case of `C=CCN(C(=O)C1N(C(C)(C)CO)C(=O)C2C(C(=O)O)C3C=CC21O3)C(C)(C)C` (stereo not given), the composite z-score was -0.574 and -1.26 in experiment [1]; -0.937 and -0.349 in experiment [2]; -0.892 and -0.328 in experiment [3]; -2.12 and 0.119 in [4]; -1.98 and -1.82 in experiment [5]; -2.47 and -2.04 in experiment [6]. Moreover, the composite z-score is -2.81 and -2.22 in the experiment with Lefty1; -1.64 and 0.157 in experiment [8]; -1.52 and -0.697 in experiment [10]; -1.86 and -1.52 in experiment [15]; -0.271 and -0.302 in [16]; -3.46 and 0.256 with Torsin-1A (Homo sapiens) [17]. In addition, the composite z-score with Torsin-1A (Homo sapiens) [18] was -2.89 and 0.829; in experiment [19] it was -2.51 and -1.85. Also, the z-score in experiment [7] is -0.377 and 0.637; in experiment [9], 0.0864 (inactive) and -0.639 (inactive); in experiment [11], -0.037 (inactive) and -0.67 (inactive); in experiment [12] it was 1.58 (inactive) and 1.05 (inactive); in experiment [13], 0.471 (inactive) and 0.996 (inactive); in experiment [14], 0.0027 (inactive) and -0.21 (inactive).

`O=C(NN=C1C[C@@H](O)[C@@H](O)[C@@H]2[C@@H]3C(=O)N(Cc4ccc5c(c4)OCO5)C(=O)[C@@H]3CC[C@H]12)OCc1ccccc1`: the composite z-score in experiment [1] is -0.668; in experiment [2], -0.429; in experiment [3], -0.0697; in [4], -0.507; in experiment [5] it was -1.07; in experiment [6], -0.274. The composite z-score with Lefty1 is -0.418; in experiment [8], -0.754; in experiment [10], 0.627; in [15], -0.872; in [16] it was -0.0245; in the experiment with Torsin-1A (Homo sapiens) [17], 2.05. Also, the composite z-score with Torsin-1A (Homo sapiens) [18] is 0.392; in [19], -0.858. Besides, the z-score in [7] is -0.174; in experiment [9], 0.0421 (inactive); in experiment [11], 0.0294 (inactive); in experiment [12] it was 1.54 (inactive); in [13], -1.29 (inactive); in experiment [14], 0.383 (inactive).
